The list is not random: actives were taken first. Their share in the collection is about 1.2%.
CR mimetic SO: caloric restriction mimetics inhibiting age-related superoxide in yeast | S. cerevisiae aged cells, superoxide DHE fluorescence; stronger effect = lower value | superoxide response (% of plate mean), % at 10 µM | 330,000 compounds, 0.18% hits;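 active means superoxide response under a set limit, about three screen SD below normal, cut at about 65% in these data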;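 further: yeast aged for seven days with compound at 30 °C before DHE staining; 100% = average MFI of all compound-treated wells on the plate with controls excluded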
VLA-4 inh: inhibition in a human VLA-4 binding assay | 330,000 compounds, 0.2% hits | P13612 | inhibition, % (about 7 µM as worked out from the volumes in the protocol) | VLA-4 expressing cells, ligand binding flow cytometry; in the data active means inhibition above about 50%
ABCB6 inh 2: inhibitors of human ABC transporter ABCB6; Q9NP58; K562-ABCB6 porphyrin accumulation, flow cytometry, 1 h; stronger effect = lower value; fluorescence ratio to DMSO, % at 10 µM; 360,000 compounds, 0.19% hits; AID 602162;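 active means fluorescence ratio to DMSO below 75%, the collection mean minus 3 SD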;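 further: signal is porphyrin accumulated inside mitochondria; 100% equals median channel fluorescence of DMSO control wells; lower ratio means ABCB6 inhibition with less porphyrin fluorescence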
Target sequence (Q9NP58 whole entry, looked up): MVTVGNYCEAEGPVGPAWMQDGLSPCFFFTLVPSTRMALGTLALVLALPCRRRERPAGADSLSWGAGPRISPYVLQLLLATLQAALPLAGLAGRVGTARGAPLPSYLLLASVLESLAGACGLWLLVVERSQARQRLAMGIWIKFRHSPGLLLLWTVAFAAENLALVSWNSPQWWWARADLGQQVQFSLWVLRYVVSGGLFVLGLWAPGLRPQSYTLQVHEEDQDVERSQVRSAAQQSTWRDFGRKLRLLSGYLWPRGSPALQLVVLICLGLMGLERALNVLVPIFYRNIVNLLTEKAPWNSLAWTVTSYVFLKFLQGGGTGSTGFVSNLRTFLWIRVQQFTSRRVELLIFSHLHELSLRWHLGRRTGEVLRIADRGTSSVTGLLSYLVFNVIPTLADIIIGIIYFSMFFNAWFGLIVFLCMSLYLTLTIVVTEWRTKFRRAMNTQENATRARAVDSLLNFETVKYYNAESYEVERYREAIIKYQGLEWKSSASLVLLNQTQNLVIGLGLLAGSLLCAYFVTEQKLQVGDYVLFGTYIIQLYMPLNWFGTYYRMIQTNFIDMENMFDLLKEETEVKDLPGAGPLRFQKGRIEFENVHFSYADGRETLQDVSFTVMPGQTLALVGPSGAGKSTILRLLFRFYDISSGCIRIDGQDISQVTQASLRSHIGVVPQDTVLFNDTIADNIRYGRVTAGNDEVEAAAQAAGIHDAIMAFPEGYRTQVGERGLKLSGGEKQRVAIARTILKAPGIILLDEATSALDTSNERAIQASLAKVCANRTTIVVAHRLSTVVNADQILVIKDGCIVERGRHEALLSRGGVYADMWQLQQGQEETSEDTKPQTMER
SKN-1 block: inhibitors of C. elegans SKN-1; inhibition, % at 21.8 µM; 360,000 compounds, 0.49% hits; C. elegans VP596 Pgst-4::GFP/RFP ratio, acrylamide-induced, 24 h; AID 624304;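 active means interference check ratio from 0.5 to 1.5 plus GFP to RFP signal ratio inhibition reaching or exceeding a fixed threshold, cut at about 30% in these data, passing the limit was not always enough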
Platelet DG rel: modulates dense granule release in human platelets. human platelet-rich plasma, SFLLRN dense granule ATP release, luminescence. AID 1663. 300,000 compounds, 0.22% hits. inhibition, %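 (compounds screened at 7.5 µM in platelet-rich plasma)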;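 active means mean replicate score, as percent of positive control, at or above 50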
* = called active by the depositor; . = no result shown.

SMILES | CR mimetic SO | VLA-4 inh | ABCB6 inh 2 | SKN-1 block | Platelet DG rel
N/C(=N\OC(=O)c1cccc(Br)c1)c1ccncc1 | 108.1 | -2.0 | 99.0 | 45.5* | 0.2
O=C(Nc1ccc(-c2nc3ccccc3o2)cc1)C1CCCO1 (stereo unspecified) | 98.6 | -1.5 | 93.0 | 13.1 | 55.8*
O=C1CC(NNC(=O)c2ccccc2)C(=O)N1 (stereo unspecified) | 100.8 | -14.9 | 100.0 | 1.8 | 5.5
CN(CCCS(=O)(=O)[O-])c1ccc(/C=C/c2ccc3ccccc3[n+]2C)cc1 | 90.0 | 12.4 | 101.0 | 37.0* | -0.5
Clc1ccccc1-c1nc(-c2ccncc2)no1 | 91.4 | 19.1 | 102.0 | 45.9* | 8.0
COCCn1cc(C(=O)NCc2cccs2)c2c3ccccc3n(C)c2c1=O | 107.9 | 7.1 | 110.0 | 41.0* | 11.6
Cc1ccc(-c2cc(C(F)F)n3ncc(C(=O)N4CCN(c5cccc(C)c5C)CC4)c3n2)cc1 | 105.8 | 0.4 | 91.0 | 38.6* | 4.5
CCCCC[C@H](C)N1C[C@H](COCc2ccccc2)Oc2cc(N3CC[C@@H](N(C)C)C3)ccc2S1(=O)=O | . | . | 95.0 | 26.8 | .
O=C(CSc1nc(O)c(C2CCCCC2)c(=O)[nH]1)NCC1CCCO1 (stereo unspecified) | 84.9 | 11.9 | 97.0 | 31.2* | -0.1
O=C(NCCc1ccccn1)c1ccc(S(=O)(=O)N2CCCCCC2)cc1 | 96.8 | 4.6 | 100.0 | 39.4* | -3.4
O=c1[nH]c2cc3ccccc3cc2nc1-c1nnnn1C1CCCC1 | . | . | 104.0 | 26.2 | .
N/C(=N/OC(=O)c1ccccc1Cl)c1nonc1N | 90.9 | -14.8 | 99.0 | 9.4 | 54.1*
Cc1c(C(=O)Nc2nccs2)oc2ccc(F)cc12 | 103.8 | 7.1 | 96.0 | 17.0 | .
COc1ccc(NS(=O)(=O)c2cc(C)ccc2OC)cc1OC | 101.6 | 20.3 | 99.0 | -7.5 | -5.7
O=C1C2C(C(=O)N1Cc1cccnc1)C1C=CC2C12CC2 (stereo unspecified) | 104.2 | -6.1 | 107.0 | 40.5* | -3.2
CC(C)Nc1nc(NCCOc2ccccc2)c2sccc2n1 | . | . | 96.0 | -2.8 | .
Cn1c(SCC(=O)N2CCCC2)nc2ccccc21 | 103.4 | 27.4 | 98.0 | -0.1 | -5.7
COC(=O)c1ccc2nc(-c3ccc(C)cc3)c(Cc3cccc(F)c3)n2c1 | . | . | 125.0 | 40.6* | .
Cc1ccc(N(CC(=O)NCC2CCCO2)S(=O)(=O)c2ccc(Cl)cc2)cc1C (stereo unspecified) | 107.8 | -5.4 | 93.0 | 35.1* | -21.9
O=C1c2ccccc2C(c2nnnn2Cc2ccccc2)N1C1CC1 (stereo unspecified) | . | . | 98.0 | 21.0 | .
O=C(Nc1ccc([N+](=O)[O-])cc1)C(=O)Nc1cccc(C(=O)O)c1 | 97.2 | 10.5 | 100.0 | 2.6 | 83.0*
O=C(CSc1nc2ccccc2s1)CSc1nc2ccccc2s1 | 106.6 | 3.8 | 98.0 | 6.5 | 0.0
O=[N+]([O-])c1ccccc1-c1nc(-c2ccc(Br)o2)no1 | 105.9 | 15.9 | 95.0 | 58.3* | 3.3
Cc1ccccc1-c1nc(CS(=O)(=O)CC(=O)N2CCc3ccccc32)c(C)o1 | 114.8 | 15.3 | 96.0 | -21.3 | 58.0*
CCOC(=O)c1ccccc1NC(=O)COC(=O)c1ccccc1C(=O)N(C)c1ccccc1 | 90.3 | 0.4 | 104.0 | -0.6 | 0.0
SMILES | CR mimetic SO | VLA-4 inh | ABCB6 inh 2 | SKN-1 block | Platelet DG rel
C=CC[n+]1ccc(/C=C2\C=Cc3cc(C)ccc3N2CC)c2ccccc21 | . | . | 316.0 | 37.8* | .
Clc1ccccc1/C=C/c1nc(-c2cccnc2)no1 | 103.6 | 9.0 | 94.0 | 38.8* | 11.8
COc1cccc2sc3cc(C#CC4(O)CCCCC4)ccc3c(=O)c12 | 107.0 | 3.6 | 100.0 | 6.9 | .
O=C(O)c1cc(-c2cc(C(=O)O)c3ccccc3n2)nc2ccccc12 | 107.8 | 6.2 | . | . | -4.3
O=[N+]([O-])c1ccc(Nc2nccc(Cl)n2)cc1 | 117.4 | 1.9 | 98.0 | 44.5* | 12.8
Cc1nccc(-c2sc(-c3cccs3)nc2C)n1 | 91.7 | -10.4 | 97.0 | 38.9* | -2.8
COc1ccc(N2CCN(c3nc4c(c(=O)n(C)c(=O)n4C)n3Cc3ccccc3)CC2)cc1 | 110.2 | -18.2 | 100.0 | -0.7 | 50.2*
Cc1cc(O)c(C(C)C)cc1NC(=O)Nc1ccc([N+](=O)[O-])cc1 | . | . | 93.0 | 43.8* | .
CC[C@@H]1C=C(C(=O)O)[C@H](c2ccc(Br)cc2)N1S(=O)(=O)c1ccc(C)cc1 | 103.4 | 29.3 | 100.0 | 11.7 | .
O=c1c2ccccc2nc(SCc2ccccc2)n1Cc1ccco1 | 94.6 | 12.3 | 93.0 | 5.5 | -10.5
Cc1nc2cc(-c3ccccc3)sc2c(=O)n1N | 132.2 | 12.3 | 98.0 | -6.5 | 89.7*
O=C(O)C1CCN(S(=O)(=O)Cc2ccccc2)CC1 | 93.8 | 0.0 | 97.0 | -3.1 | 3.5
CC(=O)NC(c1ccc(F)c(F)c1)c1nc(-c2cc3ccccc3o2)cs1 (stereo unspecified) | . | . | 95.0 | -6.6 | .

Compound activity (PubChem)
